The values that follow come from PubChem BioAssay (NCI).

Compounds without any hit were thinned out: in the full panel of roughly 83,000, 20% have a hit.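 A percent growth of 40 corresponds to 60% growth inhibition; 0 means no net growth; -100 means all cells died. Active threshold: below 10.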 Unmarked numbers belong to inactive results. Activity calls are given as the source filed them.

This test relates to A498 renal. The experiment in a line: NCI-60 one-dose screen, 48 h (100 = growth as untreated, 0 = no growth, -100 = all killed). Conditions: 10 µM unless noted. How it is done:
Growth inhibition of the A498 human tumor cell line is measured as a screen for anti-cancer activity. Cells are grown in 96 well plates and exposed to the test compound for 48 hours. Compounds are tested at a single concentration, which is 10^-5 M for most compounds. The reported endpoint is percent growth (GI% or GIPRCNT), where numbers from 0 - 100% represent growth inhibition, and numbers from -100% - 0 represent cell death. For example, a value of 40 represents 60% growth inhibition. A value of 0 means no net growth occurred over the course of the experiment. A value of -40 indicates 40% of cells at the beginning of the experiment died by the end of the experiment. A value of -100 means all cells are dead at the end of the experiment.
NCI-60 Human Tumor Cell Lines Screen was performed using the standard one-dose NCI protocol, which is described in more detail at https://dtp.cancer.gov/discovery_development/nci-60/default.htm.
Compounds with GIPRCNT values below 10 were considered active. Activity score was based on GIPRCNT using the following formula: […]
Score is 0 for GIPRCNT values of 100 or above, 50 for GIPRCNT values of 0, and 100 for GIPRCNT values of -100.
Regarding `CC(C)CCC[C@@H](C)[C@H]1CC[C@H]2[C@@H]3CC[C@H]4C/C(=N/O)CC[C@]4(C)[C@H]3CC[C@]12C`, the growth is 98.5%.

Consider `Cc1cc(C(=O)CSc2nc3ccccc3c(=O)[nH]2)c(C)n1C`, for which the growth is 74.6%.

For the compound `COc1ccc(Cl)cc1NC(N)=S`, the growth is 95.9%. The same measure for `COc1ccc(OC)c(NC(=O)c2cc(S(=O)(=O)N3CCc4ccccc43)ccc2OC)c1`: 69.8%; for `CC1=NN2C(=NC3=C(CCC/C3=C\c3ccc(Cl)cc3)C2c2ccc(Cl)cc2)S1` (stereo not given): 87.6%; for `CCNc1nc(N2CC(=O)Nc3cc(OC)ccc32)c2ccccc2n1`: -11.4% (active). The same measure for `O=C(Nc1ccc(F)c(Cl)c1)c1n[nH]c(=O)c2ccccc12`: 103%; for `COC(=O)C(CC(=O)c1ccc(-c2ccccc2)cc1)c1ccccc1` (stereo not given): 41.7%.

As for `C=C1C(=O)O[C@H]2[C@H]1CC/C(COC(=O)NCc1cc(OC)c(OC)c(OC)c1)=C\CC[C@@]1(C)O[C@@H]21`, the growth is 109%. With `NC(=O)c1cccc(N2Cc3ccccc3OC3=C2C(=O)c2c(O)ccc(O)c2C3=O)c1`, the growth was 62.1%. To `Nc1nc(-c2cc3ccccc3o2)cc(=O)c(=O)[nH]1` belongs 99.2%; to `ClC1=C(Cl)C(Cl)=C(Cl)C1=Cc1ccc(Cl)cc1Cl`, -89.6% (active); to `CCCCCC/C=C\CCCCCCCCOc1ccc(CCOP(=O)(O)OCC[N+](C)(C)C)cc1`, 95.6%. As for `CCN1C(=O)N[C@H]2[C@@H]3NC(=O)c4ccc(Cl)n4[C@@H]3C[C@]21O`, the growth is -0.0737% (active). The same measure for `O=S=Nc1ccc([N+](=O)[O-])cc1`: 79.2%; for `O=S(=O)(NCCCNc1nccc(-c2c(-c3ccc(F)c(O)c3)nc3sccn23)n1)c1ccc(Cl)cc1`: 109%; for `COc1ccc(-n2cnc3c(sc4ncc(Cl)cc43)c2=O)cc1`: 76.8%. To `Cc1cc(Cl)ccc1OC(C)C(=O)Nc1nnc(C2CC2)s1` (stereo not given) belongs 95.2%. To `COc1ccc(/C=C2\C(=O)N(C(=O)c3csc(NC(C)=O)n3)N=C2C)cc1` belongs 121%; to `O=C1Nc2cc(Cl)ccc2Oc2cc(Oc3ccccc3)ccc21`, 67.1%; to `Cc1ccnc2nc(C(=O)OCC(=O)Nc3ccc(-c4ccccc4)cc3)nn12`, 105%. For `CC(CCc1ccccc1)NC(=O)c1n[nH]c(=O)c2ccccc12` (stereo not given), the growth was 98.4%. `COc1ccc(NC(=O)CSc2nc3ccccc3c(=O)n2Cc2cc(OC)c(OC)c(OC)c2)cc1`: the growth was 87.1%. Take `Nc1c(C(=O)c2ccc(F)cc2)sc2nc3c(cc12)CCCC3`: the growth was 56.2%. To `O=c1c2cccc3c(Nc4ccc(F)cc4)ccc(c32)c2nc3ccccc3n12` belongs 66.2%; to `COc1cc(NC(=O)CCl)ccc(=O)c1`, 85.7%; to `O=C(CCCn1c2c(sc3ccccc32)c(=O)n2nnc(-c3ccccc3)c12)NCCc1cnc[nH]1`, 27.2%. The same measure for `CCN(CC)CCC(=O)c1cccc2ccccc12`: 101%; for `N=C(N)c1ccc(-c2ccc(-c3ccc(Cl)cc3)o2)nc1`: -58.4% (active).

In the case of `COc1cc2c(cc1OC)C1(C)N(CC2)C(=O)OC1(C)C` (stereo not given), the growth is 78.8%. Take `CN1C(=O)[C@H]2c3c1cccc3[C@@]13NC(=O)O[C@H]1[C@H](CCC3(C)C)C2(C)C`: the growth is 107%. To `COc1ccc(/C=N/NC(=O)Cn2c(Cc3cccc4ccccc34)nc3ccccc32)cc1` belongs 85.5%; to `CCC(C)NCC(=O)O` (stereo not given), 107%. The same measure for `O=C(/C=C/CN1CCCCC1)Nc1cc2c(Nc3ccc(F)c(Cl)c3F)ncnc2cc1OCCOC(F)F`: -21.7% (active); for `Nc1c(C(=O)Nc2cccc(C(F)(F)F)c2)sc2nc3c(cc12)C(O)CCC3` (stereo not given): -2.02% (active); for `Nc1nc(Cl)c2c(ncn2Cc2ccc(CCl)cc2)n1`: 97.3%. Turning to `COC(=O)c1ccc(C)cc1`, the growth was 79.9%. To `Oc1ccc(Cl)cc1-c1cc(-c2ccc(Cl)cc2)n[nH]1` belongs 84.3%; to `COc1cc(OC)cc(-c2n[nH]nc2-c2ccc3c(c2)OCO3)c1`, -1.56% (active); to `Cc1cc(Nc2nc(-c3ccncc3)nc3ccccc23)n[nH]1`, 4.45% (active).
